# Measurements published in PubChem BioAssay (Tox21).
# Records with an inconclusive call do not appear. Active and inactive are the calls of the source. Calls come from the whole dose curve; as a rule, active = well fitted cell-killing curve with a large enough effect in the repeat runs; inconclusive = weak or mixed curves, or effect the other way; inactive = no such curve, though single readings can be large or run the other way.
# Assay: qHTS assay for identifying genotoxic compounds that show differential cytotoxicity against isogenic chicken DT40 cell lines with known DNA damage response pathways - Rev3 mutant cell line (AID 743014); note: nearly all actives have a fitted effect of over 55% in size
# Conditions: chicken DT40 Rev3-/- viability, CellTiter-Glo, 40 h; series mostly up to 68.4 µM; activity, negative = cytotoxicity: at the top concentration
# Description: National Center for Advancing Translational Sciences [NCATS]
# NIH Chemical Genomics Center [NCGC]
# U.S. Environmental Protection Agency [EPA]
# National Institutes of Environmental Health Sciences [NIEHS]
# National Toxicology Program [NTP]
# U.S. Food and Drug Administration [FDA]
# DNA repair pathways play a critical role in cellular homeostasis by repairing DNA damage induced by endogenous processes and xenobiotics. Isogenic chicken DT40 cell lines deficient in different DNA repair pathways can be used to identify genotoxic compounds and aid in characterizing the nature of the DNA damage induced. Two DNA repair-deficient cell lines with disrupted genes, Rad54/Ku70 or Rev3, were used to screen the Tox21 10K compound library. Possible genotoxicity was based on the presence of a significant increase in cytotoxicity in one or more of the DNA repair-deficient cell lines compared to that observed in the parental DNA repair-proficient cell line. CellTiter Glo viability assay (Promega, Madison, WI) was used to measure cell viability in these cells after compound treatment. This assay includes the data from the Rev3 mutant cell line.
# Tox21 Assay Protocol Summary:
# 300 DT40 mutant cells in 5 uL/well were dispensed into white, solid-bottom 1536-well plates using a Multidrop Combi (ThermoFisher Scientific, Waltham, MA) dispenser. After the assay plates were incubated at 37 C/5% CO2 for approximately 0.5 hour, 23 nL of compounds dissolved in DMSO, positive controls or DMSO only was transferred into the assay plate by a pintool work station (Kalypsys, San Diego, CA). The assay plates were incubated at 37 C/5% CO2 for 40 hours. After 5 uL per well of CellTiter-Glo reagent was added into each well of the assay plates, the plates were incubated for 30 min at room temperature and the luminescence intensity of the plates was measured using a ViewLux (PerkinElmer, Shelton, CT) plate reader.
# % is set by controls: 0 for no effect and ±100 for the full control effect; potency is the fitted concentration of half-maximal effect.
Compound,"activity, negative = cytotoxicity",Potency
CCN1CN(CC)CN(CC)C1,-20.4% (inactive),–
Cc1ccc(S(=O)(=O)NC(=O)NC2CCCCCCC2)cc1,0.271% (inactive),–
NC(=O)NNC(N)=O,-16.8% (inactive),–
C[N+](C)(C)CC(O)CCl (stereo not given),2.74% [at 95 µM] (inactive),–
CC(C)SCc1ccco1,10.3% [at 31.4 µM] (inactive),–
Cc1nc2ccccc2c(=O)o1,3.28% [at 95 µM] (inactive),–
O=C(O)c1ccccc1C(=O)Nc1ccc(S(=O)(=O)Nc2nccs2)cc1,15.1% (inactive),–
C[CH2][Ge]([Cl])([CH2]C)[CH2]C,-0.0907% [at 95 µM] (inactive),–
CC(C)C(=O)c1ccccc1,10.2% (inactive),–
C[C@H](CCC(=O)NCC(=O)O)[C@H]1CC[C@H]2[C@@H]3[C@H](O)C[C@@H]4C[C@H](O)CC[C@]4(C)[C@H]3C[C@H](O)[C@]12C,3.39% (inactive),–
C=CCOc1cc(Cl)ccc1C(=O)NCCN(CC)CC,–,29.8 µM (active)
CC(=O)Nc1ncc([N+](=O)[O-])s1,3.65% (inactive),–
C=C(C)C(=O)OC,7.21% (inactive),–
CCCCCCCC/C=C\CCCCCCCC(=O)OC[C@@H](O)[C@H]1OC[C@H](O)[C@H]1O,–,inactive
CC(C)=CC(C)(C)C,1.97% (inactive),–
Cc1cc(C)cc([N+](=O)[O-])c1,3.97% [at 95 µM] (inactive),–
CN[C@@H]1[C@@H](O)[C@@H](O[C@@H]2[C@H](O)[C@H](O[C@H]3OC(CN)=CC[C@H]3N)[C@@H](N)C[C@H]2N)OCC1(C)O (stereo not given in full),7.78% (inactive),–
O=S(=O)(O)CCO,2.01% [at 95 µM] (inactive),–
COc1ccc(/C=N/NC(=O)c2ccncc2)cc1OC,12% (inactive),–
NS(=O)(=O)c1ccc(Cl)c(S(N)(=O)=O)c1,8.9% (inactive),–

Compound,"activity, negative = cytotoxicity",Potency
CCS(=O)(=O)CCn1c([N+](=O)[O-])cnc1C,3.44% [at 31.4 µM] (inactive),–
O=S(=O)(O)SSS(=O)(=O)O,-18.3% (inactive),–
CCCCCCCC[Si](OCC)(OCC)OCC,11.7% (inactive),–
NC(Cc1c[nH]c2ccccc12)C(=O)O (stereo not given),1.6% (inactive),–
CC(C)COC(=O)/C=C/c1ccccc1,-4.02% (inactive),–
CCCCCCCCCCC,-13.4% (inactive),–
CCCCCCCCC(=O)OCC,0.445% (inactive),–
CCC(C)N (stereo not given),-1.24% (inactive),–
CC(=O)c1ccc(OCC(=O)N2CCCCC2)cc1,-15.9% (inactive),–
Nc1cc(Cl)cc(S(=O)(=O)O)c1O,0.68% [at 95 µM] (inactive),–
CCCCCCCCCCCCC,-15.3% (inactive),–
BrC/C=C/CBr,4.37% [at 31.4 µM] (inactive),–
Cc1ccccc1C(=O)N1CC/C(=N\OS(=O)(=O)O)c2ccc(Cl)cc21,-9.16% (inactive),–
CCc1nccnc1C,-0.845% (inactive),–
Cc1ncc([N+](=O)[O-])n1CC(O)CCl (stereo not given),15.4% [at 31.4 µM] (inactive),–
CCOC(=O)CCCCCCCCC(=O)OCC,–,61.1 µM (active)
COc1cc2c3cc1Oc1cc(ccc1O)C[C@@H]1c4c(cc(OC)c(O)c4Oc4ccc(cc4)C[C@@H]3N(C)CC2)CC[N+]1(C)C,8.01% (inactive),–
CC(=O)OCCCc1ccccc1,7.06% (inactive),–
FC(F)(F)c1ccc(Cl)cc1Cl,10.4% (inactive),–
CCCCCC1Nc2cc(C(F)(F)F)c(S(N)(=O)=O)cc2S(=O)(=O)N1 (stereo not given),0.406% (inactive),–
